Measurements as given in paper PMC7862700, “An all-to-all approach to the identification of sequence-specific readers for epigenetic DNA modifications on cytosine”.

What was measured:
Experiment in all cases: DAPPL (digital affinity profiling via proximity ligation, sequencing); 10 mM Tris-HCl pH 7.5, 50 mM NaCl, 1 mM DTT, 4% glycerol, room temperature, 30 min; GST-TFs on glutathione beads, 16-mer random dsDNA library, 0.1% formaldehyde crosslink after washing; high values mean tight binding
FLI1 = molecular target: T1, FLI1 (Homo sapiens, UniProt Q01543 1-452); details: protein: recombinant; tags: N-terminal GST; dsDNA, one strand shown
T1 sequence: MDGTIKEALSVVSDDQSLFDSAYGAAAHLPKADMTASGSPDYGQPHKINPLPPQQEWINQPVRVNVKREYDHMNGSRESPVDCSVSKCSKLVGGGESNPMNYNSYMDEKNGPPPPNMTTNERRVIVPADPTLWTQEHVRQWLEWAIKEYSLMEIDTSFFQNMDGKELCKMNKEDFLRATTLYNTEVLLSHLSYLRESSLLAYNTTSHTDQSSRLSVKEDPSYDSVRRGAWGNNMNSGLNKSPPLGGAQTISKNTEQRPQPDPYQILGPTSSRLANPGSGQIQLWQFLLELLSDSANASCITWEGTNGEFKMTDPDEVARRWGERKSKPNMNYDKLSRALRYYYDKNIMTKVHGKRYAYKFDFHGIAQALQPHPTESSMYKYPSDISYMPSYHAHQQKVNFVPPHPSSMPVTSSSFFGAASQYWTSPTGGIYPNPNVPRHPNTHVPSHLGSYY
In short: (§1)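 Beads coated with glutathione captured GST-fused human transcription factors that had been expressed in yeast, and the factors were then given DNA barcodes and pooled with a tag-only sample. The pools were incubated with 200 nmole of a random double-stranded 16-mer DNA library in Tris/NaCl/DTT/glycerol buffer for 30 min at room temperature, washed, crosslinked with 0.1% formaldehyde and proximity-ligated with BsaI/T4 ligase at 37 °C for 1 h. PCR amplification and Illumina NextSeq500 sequencing came last. Binding signal is each hexamer's read frequency for a factor divided by its frequency for the tag-only sample.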

ELK1 = molecular target: T2, ELK1 (Homo sapiens, UniProt P19419 1-428); details: protein: recombinant; tags: N-terminal GST; dsDNA, one strand shown
T2 sequence: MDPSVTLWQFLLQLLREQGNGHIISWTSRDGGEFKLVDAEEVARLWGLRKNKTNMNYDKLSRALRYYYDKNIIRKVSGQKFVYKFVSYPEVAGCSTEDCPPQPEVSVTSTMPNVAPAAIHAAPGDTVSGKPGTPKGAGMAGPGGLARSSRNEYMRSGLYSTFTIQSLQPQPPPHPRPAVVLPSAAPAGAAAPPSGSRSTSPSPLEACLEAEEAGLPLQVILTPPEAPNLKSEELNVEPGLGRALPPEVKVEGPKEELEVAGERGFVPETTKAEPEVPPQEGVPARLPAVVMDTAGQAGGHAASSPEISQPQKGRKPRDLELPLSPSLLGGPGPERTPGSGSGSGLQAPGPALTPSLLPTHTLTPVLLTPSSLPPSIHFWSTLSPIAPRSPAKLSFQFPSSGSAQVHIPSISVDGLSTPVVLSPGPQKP
In short: as §1

GABPA = molecular target: T3, GABPA (Homo sapiens, UniProt Q06546 1-454); details: protein: recombinant; tags: N-terminal GST; dsDNA, one strand shown
T3 sequence: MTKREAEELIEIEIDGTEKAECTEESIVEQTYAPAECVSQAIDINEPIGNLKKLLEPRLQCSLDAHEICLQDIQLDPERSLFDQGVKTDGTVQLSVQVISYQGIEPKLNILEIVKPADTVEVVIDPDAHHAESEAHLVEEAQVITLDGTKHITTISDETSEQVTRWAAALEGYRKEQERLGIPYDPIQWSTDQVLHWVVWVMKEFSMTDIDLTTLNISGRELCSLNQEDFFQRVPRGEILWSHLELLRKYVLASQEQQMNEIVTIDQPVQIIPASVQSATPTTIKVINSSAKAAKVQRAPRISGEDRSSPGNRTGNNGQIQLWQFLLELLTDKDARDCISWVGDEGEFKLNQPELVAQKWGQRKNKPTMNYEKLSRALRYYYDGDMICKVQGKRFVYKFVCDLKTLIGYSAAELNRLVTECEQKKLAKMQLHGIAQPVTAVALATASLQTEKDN
In short: as §1

ERG = molecular target: T4, ERG (Homo sapiens, UniProt P11308 1-479); details: protein: recombinant; tags: N-terminal GST; dsDNA, one strand shown
T4 sequence: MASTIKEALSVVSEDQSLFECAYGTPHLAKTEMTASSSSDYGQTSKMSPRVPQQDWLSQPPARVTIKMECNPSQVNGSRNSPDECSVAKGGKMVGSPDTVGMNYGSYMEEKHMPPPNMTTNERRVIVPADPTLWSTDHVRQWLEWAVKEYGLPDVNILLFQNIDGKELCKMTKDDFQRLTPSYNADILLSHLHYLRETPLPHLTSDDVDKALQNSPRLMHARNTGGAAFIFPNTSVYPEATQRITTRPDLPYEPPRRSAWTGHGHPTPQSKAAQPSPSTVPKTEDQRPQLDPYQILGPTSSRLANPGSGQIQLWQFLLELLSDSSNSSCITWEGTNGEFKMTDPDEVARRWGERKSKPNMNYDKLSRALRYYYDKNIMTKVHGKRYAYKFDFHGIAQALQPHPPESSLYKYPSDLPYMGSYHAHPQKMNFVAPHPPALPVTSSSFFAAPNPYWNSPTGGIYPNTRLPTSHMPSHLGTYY
In short: as §1

ELF1 = ELF1 (Homo sapiens, UniProt P32519 1-619); details: protein: recombinant; tags: N-terminal GST; dsDNA, one strand shown
ELF1, sequence (P32519 whole entry): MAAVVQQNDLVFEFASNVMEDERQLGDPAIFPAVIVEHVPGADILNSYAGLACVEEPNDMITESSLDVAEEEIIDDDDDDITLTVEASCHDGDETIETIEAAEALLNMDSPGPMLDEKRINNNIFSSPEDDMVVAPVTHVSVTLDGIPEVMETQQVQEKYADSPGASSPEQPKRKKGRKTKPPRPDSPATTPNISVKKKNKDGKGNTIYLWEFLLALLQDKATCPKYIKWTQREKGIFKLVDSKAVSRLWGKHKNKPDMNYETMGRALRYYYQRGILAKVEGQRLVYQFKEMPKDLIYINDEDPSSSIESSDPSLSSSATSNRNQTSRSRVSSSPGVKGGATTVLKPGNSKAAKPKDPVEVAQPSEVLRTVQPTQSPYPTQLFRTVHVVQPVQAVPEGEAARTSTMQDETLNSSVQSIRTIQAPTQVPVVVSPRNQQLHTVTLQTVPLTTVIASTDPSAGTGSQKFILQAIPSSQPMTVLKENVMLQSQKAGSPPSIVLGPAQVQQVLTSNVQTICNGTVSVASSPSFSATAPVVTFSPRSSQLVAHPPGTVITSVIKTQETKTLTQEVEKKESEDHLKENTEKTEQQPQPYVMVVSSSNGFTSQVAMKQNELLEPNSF
In short: as §1

EHF = molecular target: T5, EHF (Homo sapiens, UniProt Q9NZC4 1-300); details: protein: recombinant; tags: N-terminal GST; dsDNA, one strand shown
T5 sequence: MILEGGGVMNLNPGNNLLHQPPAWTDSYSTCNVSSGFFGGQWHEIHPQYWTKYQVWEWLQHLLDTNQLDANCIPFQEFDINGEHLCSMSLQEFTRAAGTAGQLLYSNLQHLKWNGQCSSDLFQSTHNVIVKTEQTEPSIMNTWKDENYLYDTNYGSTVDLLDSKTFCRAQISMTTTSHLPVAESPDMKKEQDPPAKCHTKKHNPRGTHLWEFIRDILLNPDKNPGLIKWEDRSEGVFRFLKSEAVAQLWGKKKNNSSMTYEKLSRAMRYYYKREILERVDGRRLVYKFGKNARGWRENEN
In short: as §1

SPI1 = SPI1 (Homo sapiens, UniProt P17947 1-270); details: protein: recombinant; tags: N-terminal GST; dsDNA, one strand shown
In short: as §1

SPIB = SPIB (Homo sapiens, UniProt Q01892 1-262); details: protein: recombinant; tags: N-terminal GST; dsDNA, one strand shown
SPIB, sequence (Q01892 whole entry): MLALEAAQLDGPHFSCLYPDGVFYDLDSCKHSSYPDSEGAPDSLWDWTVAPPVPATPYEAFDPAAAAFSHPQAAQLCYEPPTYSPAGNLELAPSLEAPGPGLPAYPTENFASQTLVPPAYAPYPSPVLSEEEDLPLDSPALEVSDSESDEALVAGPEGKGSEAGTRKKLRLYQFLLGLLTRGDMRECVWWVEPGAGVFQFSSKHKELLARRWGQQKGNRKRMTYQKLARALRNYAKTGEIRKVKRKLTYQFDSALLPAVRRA
In short: as §1

ELK3 = molecular target: T6, ELK3 (Homo sapiens, UniProt P41970 1-407); details: protein: recombinant; tags: N-terminal GST; dsDNA, one strand shown
T6 sequence: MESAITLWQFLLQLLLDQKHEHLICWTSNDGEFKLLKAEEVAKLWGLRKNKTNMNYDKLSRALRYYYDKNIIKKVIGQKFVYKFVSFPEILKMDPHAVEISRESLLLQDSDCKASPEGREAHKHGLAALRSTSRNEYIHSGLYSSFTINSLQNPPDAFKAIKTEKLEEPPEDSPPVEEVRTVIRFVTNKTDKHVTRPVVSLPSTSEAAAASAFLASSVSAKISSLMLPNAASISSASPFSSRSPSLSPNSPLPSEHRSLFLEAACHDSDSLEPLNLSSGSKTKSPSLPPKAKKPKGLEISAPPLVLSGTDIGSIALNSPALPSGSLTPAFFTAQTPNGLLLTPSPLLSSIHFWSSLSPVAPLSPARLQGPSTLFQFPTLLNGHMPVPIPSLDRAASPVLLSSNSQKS
In short: as §1

FEV = molecular target: T7, FEV (Homo sapiens, UniProt Q99581 1-238); details: protein: recombinant; tags: N-terminal GST; dsDNA, one strand shown
T7 sequence: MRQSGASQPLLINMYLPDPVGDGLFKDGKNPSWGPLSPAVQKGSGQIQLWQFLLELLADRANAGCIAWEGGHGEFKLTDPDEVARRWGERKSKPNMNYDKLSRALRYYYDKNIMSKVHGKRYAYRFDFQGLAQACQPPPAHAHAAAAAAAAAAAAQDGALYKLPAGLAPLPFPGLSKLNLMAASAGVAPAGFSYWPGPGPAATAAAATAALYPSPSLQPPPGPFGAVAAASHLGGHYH
In short: as §1

ETV5 = ETV5 (Homo sapiens, UniProt P41161 1-510); details: protein: recombinant; tags: N-terminal GST; dsDNA, one strand shown
ETV5, sequence (P41161 whole entry): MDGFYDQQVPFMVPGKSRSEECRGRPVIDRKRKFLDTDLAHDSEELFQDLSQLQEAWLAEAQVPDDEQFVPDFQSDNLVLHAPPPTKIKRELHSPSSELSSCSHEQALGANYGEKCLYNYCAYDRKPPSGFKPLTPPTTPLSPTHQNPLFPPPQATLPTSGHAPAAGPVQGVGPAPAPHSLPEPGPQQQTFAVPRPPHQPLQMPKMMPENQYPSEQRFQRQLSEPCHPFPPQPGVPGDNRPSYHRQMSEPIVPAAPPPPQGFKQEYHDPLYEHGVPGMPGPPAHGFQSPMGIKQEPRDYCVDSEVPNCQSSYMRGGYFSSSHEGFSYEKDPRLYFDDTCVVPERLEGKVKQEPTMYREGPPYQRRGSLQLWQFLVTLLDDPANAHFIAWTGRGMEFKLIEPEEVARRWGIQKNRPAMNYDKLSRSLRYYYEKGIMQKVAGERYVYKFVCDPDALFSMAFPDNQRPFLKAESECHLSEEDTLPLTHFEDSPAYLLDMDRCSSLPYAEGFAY
In short: as §1

HSF1 = HSF1 (Homo sapiens, UniProt Q00613 1-529); details: protein: recombinant; tags: N-terminal GST; chain copies: 3; dsDNA, one strand shown
HSF1, sequence (Q00613 whole entry): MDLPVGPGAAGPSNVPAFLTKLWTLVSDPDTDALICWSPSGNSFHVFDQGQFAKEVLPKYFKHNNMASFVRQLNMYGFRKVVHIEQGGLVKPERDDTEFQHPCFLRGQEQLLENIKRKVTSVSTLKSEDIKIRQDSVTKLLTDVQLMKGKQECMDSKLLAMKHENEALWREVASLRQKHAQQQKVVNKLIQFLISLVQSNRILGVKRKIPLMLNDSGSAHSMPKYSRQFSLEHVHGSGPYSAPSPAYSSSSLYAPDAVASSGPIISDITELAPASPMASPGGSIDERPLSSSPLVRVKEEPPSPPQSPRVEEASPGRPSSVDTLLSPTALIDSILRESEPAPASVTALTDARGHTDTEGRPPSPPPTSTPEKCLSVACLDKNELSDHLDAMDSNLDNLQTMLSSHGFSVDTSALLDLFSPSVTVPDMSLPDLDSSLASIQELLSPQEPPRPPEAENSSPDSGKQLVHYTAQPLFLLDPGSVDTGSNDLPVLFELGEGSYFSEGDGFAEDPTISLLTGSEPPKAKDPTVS
In short: as §1

SPIC = molecular target: T8, SPIC (Homo sapiens, UniProt Q8N5J4 1-248); details: protein: recombinant; tags: N-terminal GST; dsDNA, one strand shown
T8 sequence: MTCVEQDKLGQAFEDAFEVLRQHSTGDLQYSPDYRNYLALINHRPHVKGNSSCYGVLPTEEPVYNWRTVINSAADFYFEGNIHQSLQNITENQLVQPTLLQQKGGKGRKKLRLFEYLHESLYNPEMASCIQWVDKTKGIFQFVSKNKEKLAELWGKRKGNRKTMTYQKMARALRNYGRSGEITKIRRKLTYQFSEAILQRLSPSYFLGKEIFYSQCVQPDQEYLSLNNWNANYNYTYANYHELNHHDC
In short: as §1

ELF4 = ELF4 (Homo sapiens, UniProt Q99607 1-663); details: protein: recombinant; tags: N-terminal GST; dsDNA, one strand shown
ELF4, sequence (Q99607 whole entry): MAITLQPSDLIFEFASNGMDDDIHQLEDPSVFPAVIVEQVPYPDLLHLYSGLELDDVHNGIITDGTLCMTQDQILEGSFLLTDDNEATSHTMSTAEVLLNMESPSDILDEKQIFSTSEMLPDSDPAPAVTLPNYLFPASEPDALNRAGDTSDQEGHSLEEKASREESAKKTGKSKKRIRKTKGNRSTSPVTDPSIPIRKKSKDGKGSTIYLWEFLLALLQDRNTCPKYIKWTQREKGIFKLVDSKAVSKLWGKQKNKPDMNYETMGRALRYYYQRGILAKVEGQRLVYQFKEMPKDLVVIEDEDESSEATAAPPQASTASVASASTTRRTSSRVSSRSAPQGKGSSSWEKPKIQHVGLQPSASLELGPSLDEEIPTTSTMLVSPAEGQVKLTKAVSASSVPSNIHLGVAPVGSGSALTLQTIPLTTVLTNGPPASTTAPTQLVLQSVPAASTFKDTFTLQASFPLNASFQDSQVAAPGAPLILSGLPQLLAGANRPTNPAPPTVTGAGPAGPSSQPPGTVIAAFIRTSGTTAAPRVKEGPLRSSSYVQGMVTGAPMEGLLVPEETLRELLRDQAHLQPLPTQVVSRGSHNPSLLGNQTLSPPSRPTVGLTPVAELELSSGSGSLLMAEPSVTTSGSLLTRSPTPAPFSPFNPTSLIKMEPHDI
In short: as §1

ELK4 = molecular target: T9, ELK4 (Homo sapiens, UniProt P28324-2 1-405); details: protein: recombinant; tags: N-terminal GST; dsDNA, one strand shown
T9 sequence: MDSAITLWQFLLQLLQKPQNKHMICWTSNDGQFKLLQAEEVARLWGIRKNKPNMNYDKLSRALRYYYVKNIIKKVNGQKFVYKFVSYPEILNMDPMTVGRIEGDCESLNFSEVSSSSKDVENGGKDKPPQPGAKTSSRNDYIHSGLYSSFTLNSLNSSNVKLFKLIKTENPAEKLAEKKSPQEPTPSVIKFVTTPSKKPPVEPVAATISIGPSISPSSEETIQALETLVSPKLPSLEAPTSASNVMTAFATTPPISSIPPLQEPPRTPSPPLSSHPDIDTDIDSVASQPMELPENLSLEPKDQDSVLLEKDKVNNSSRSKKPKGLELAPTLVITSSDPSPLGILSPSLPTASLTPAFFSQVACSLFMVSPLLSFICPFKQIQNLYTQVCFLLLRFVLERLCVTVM
In short: as §1

ETV2 = molecular target: T10, ETV2 (Homo sapiens, UniProt O00321 1-342); details: protein: recombinant; tags: N-terminal GST; dsDNA, one strand shown
T10 sequence: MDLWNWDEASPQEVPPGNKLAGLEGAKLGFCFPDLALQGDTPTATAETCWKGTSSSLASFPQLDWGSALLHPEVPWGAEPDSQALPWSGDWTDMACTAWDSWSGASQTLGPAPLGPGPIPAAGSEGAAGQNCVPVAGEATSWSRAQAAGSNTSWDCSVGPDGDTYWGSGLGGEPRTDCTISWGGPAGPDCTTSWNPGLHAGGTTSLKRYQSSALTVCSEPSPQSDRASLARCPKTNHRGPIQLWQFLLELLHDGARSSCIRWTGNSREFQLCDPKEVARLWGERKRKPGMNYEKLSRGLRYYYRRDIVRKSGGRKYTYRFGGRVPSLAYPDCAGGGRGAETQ
In short: as §1

ELF3 = molecular target: T11, ELF3 (Homo sapiens, UniProt P78545 1-371); details: protein: recombinant; tags: N-terminal GST; dsDNA, one strand shown
T11 sequence: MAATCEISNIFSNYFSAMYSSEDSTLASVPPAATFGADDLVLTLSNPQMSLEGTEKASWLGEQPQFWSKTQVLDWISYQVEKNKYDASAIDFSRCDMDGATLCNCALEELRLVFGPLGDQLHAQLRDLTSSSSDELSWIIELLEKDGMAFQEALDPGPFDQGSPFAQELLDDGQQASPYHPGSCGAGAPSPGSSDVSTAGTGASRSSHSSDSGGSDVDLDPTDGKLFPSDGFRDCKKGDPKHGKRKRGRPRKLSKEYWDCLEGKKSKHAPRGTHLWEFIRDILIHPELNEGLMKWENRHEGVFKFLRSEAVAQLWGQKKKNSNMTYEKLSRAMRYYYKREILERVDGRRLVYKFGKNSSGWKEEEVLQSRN
In short: as §1

CRX = CRX (Homo sapiens, UniProt O43186 1-299); details: protein: recombinant; tags: N-terminal GST; dsDNA, one strand shown
CRX, sequence (O43186 whole entry): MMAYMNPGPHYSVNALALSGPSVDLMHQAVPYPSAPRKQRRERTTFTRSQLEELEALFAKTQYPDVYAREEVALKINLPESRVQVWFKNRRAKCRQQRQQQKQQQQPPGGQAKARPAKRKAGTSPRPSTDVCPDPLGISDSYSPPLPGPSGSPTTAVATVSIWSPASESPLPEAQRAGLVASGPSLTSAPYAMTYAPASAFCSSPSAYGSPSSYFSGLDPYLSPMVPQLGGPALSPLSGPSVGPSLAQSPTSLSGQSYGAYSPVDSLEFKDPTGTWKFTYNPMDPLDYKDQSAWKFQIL
In short: as §1

ETV1 = ETV1 (Homo sapiens, UniProt P50549 1-477); details: protein: recombinant; tags: N-terminal GST; dsDNA, one strand shown
ETV1, sequence (P50549 whole entry): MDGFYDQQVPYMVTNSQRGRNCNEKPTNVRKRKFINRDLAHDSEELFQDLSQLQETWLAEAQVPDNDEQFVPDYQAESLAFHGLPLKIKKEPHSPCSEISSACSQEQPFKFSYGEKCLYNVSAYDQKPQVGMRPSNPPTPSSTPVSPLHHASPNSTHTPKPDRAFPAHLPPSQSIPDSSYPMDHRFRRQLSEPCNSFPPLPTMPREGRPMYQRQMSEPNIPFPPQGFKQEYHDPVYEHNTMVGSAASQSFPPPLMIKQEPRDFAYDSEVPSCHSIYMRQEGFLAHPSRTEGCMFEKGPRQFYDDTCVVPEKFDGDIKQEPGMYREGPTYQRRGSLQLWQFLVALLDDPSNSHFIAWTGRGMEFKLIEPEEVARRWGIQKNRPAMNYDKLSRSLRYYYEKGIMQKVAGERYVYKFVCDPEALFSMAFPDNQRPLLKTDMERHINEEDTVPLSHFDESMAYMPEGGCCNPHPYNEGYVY
In short: as §1

With AACGCT the binding signal (FLI1) was 1.16 fold enrichment (6-mer frequency, TF over GST control), the binding signal (ELK1) was 1.22 fold enrichment (6-mer frequency, TF over GST control) and the binding signal (GABPA) was 1.22 fold enrichment (6-mer frequency, TF over GST control). For the same sequence, the binding signal (ERG) was 1.19 fold enrichment (6-mer frequency, TF over GST control), the binding signal (ELF1) was 1.27 fold enrichment (6-mer frequency, TF over GST control) and the binding signal (EHF) was 1.23 fold enrichment (6-mer frequency, TF over GST control). For the same sequence, the binding signal (SPI1) was 1.17 fold enrichment (6-mer frequency, TF over GST control), the binding signal (SPIB) was 1.21 fold enrichment (6-mer frequency, TF over GST control) and the binding signal (ELK3) was 1.2 fold enrichment (6-mer frequency, TF over GST control). The binding signal (FEV) was 1.18 fold enrichment (6-mer frequency, TF over GST control), the binding signal (ETV5) was 1.23 fold enrichment (6-mer frequency, TF over GST control) and the binding signal (HSF1) was 1.06 fold enrichment (6-mer frequency, TF over GST control). For the same sequence, the binding signal (SPIC) was 1.26 fold enrichment (6-mer frequency, TF over GST control), the binding signal (ELF4) was 1.27 fold enrichment (6-mer frequency, TF over GST control) and the binding signal (ELK4) was 1.22 fold enrichment (6-mer frequency, TF over GST control). For the same sequence, the binding signal (ETV2) was 1.24 fold enrichment (6-mer frequency, TF over GST control), the binding signal (ELF3) was 1.14 fold enrichment (6-mer frequency, TF over GST control) and the binding signal (CRX) was 1.17 fold enrichment (6-mer frequency, TF over GST control). The binding signal (ETV1) was 1.2 fold enrichment (6-mer frequency, TF over GST control).
